Compounds with a hit are over-represented: about 7.5% of the library has one in this group of screens.
ELG1 genotoxic: qHTS screen for small molecules that induce genotoxicity in human embryonic kidney (HEK293T) cells expressing luciferase-tagged ELG1 | HEK293T ELG1-luciferase reporter, luminescence, 16 h | Potency, µM (top dose mostly 46 µM), usual class: activators | hit rate 1.3% among 330,000 | AID 504466, 2011; note: nearly all actives have a fitted effect of over 60% in size
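HEK293T cells expressing luciferase-tagged ELG1 were exposed to compound or DMSO vehicle for 16 hr at 37 °C and 5% CO2. Luciferase activity was then measured with ONE-Glo after 30 min at room temperature.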
SMN2 splice up: qHTS Assay for Enhancers of SMN2 Splice Variant Expression. HEK293 SMN2-luciferase splicing reporter, luminescence, 30-36 h. Potency, µM (highest dose often 46.1 µM), usual class: activators. hit rate 2.8% among 210,000. AID 1458, 2008; note: nearly all actives have a fitted effect of over 55% in size
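qHTS luciferase splicing reporter: luminescence rises when SMN2 exon 7 is included in transfected HEK293 cells. Compound exposure lasted 30-36 h at 37C, with 4.5 mM final sodium butyrate as control, followed by a ONE-Glo read.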
Rab9 promoter act: qHTS Assay for Rab9 Promoter Activators | Huh7 Rab9 promoter-luciferase reporter, luminescence, 24 h | hit rate 2.8% among 320,000 | Potency, µM (highest dose often 9.22 µM), usual class: activators; note: nearly all actives have a fitted effect of over 60% in size
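Huh7 reporter line, Rab9 promoter upstream of luciferase. Compound exposure 24 h at 37 °C in reduced-serum medium with 10% FBS. Read-out: luminescence.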
Luc counter: Counterscreen for Luciferase (Kinase-Glo TM) Inhibition | Potency, µM (top dose mostly 38.3 µM), usual class: inhibitors | Luciferin 4-monooxygenase (Photuris pensylvanica), Q27757 | Kinase-Glo luciferase, ATP luminescence, 8 min | hit rate 0.28% among 200,000; note: nearly all actives have a fitted effect of over 60% in size
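Compound is pinned into ATP-containing buffer (10 uM ATP, imidazole pH 7.2, 7 mM MgCl2). Kinase-Glo luciferase reagent is then added. Light output is recorded following an 8-min room-temperature incubation.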
NPC1 promoter act: qHTS Assay for NPC1 Promoter Activators. Potency, µM (doses to about 9.22 µM), hits mostly activators. AID 485313, 2010. Huh7 NPC1 promoter luciferase reporter, 24 h. hit rate 2.4% among 320,000; note: nearly all actives have a fitted effect of over 60% in size
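Luciferase expression driven by the NPC1 promoter was measured in stably transfected Huh7 cells after a 24 h compound incubation, using a luciferase reagent and a luminescence read.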
FLuc counter: qHTS profiling assay for firefly luciferase inhibitor/activator using purifed enzyme and Km concentrations of substrates (counterscreen for miR-21 project); Potency, µM (titrated, usually from 57.5 µM), actives largely listed as inhibitors; purified FLuc, Km substrates, luminescence inhibition; Luciferin 4-monooxygenase (Photinus pyralis), P08659; AID 588342, 2011; hit rate 6.9% among 360,000; note: nearly all actives have a fitted effect of over 55% in size
Target sequence (P08659 whole entry, looked up): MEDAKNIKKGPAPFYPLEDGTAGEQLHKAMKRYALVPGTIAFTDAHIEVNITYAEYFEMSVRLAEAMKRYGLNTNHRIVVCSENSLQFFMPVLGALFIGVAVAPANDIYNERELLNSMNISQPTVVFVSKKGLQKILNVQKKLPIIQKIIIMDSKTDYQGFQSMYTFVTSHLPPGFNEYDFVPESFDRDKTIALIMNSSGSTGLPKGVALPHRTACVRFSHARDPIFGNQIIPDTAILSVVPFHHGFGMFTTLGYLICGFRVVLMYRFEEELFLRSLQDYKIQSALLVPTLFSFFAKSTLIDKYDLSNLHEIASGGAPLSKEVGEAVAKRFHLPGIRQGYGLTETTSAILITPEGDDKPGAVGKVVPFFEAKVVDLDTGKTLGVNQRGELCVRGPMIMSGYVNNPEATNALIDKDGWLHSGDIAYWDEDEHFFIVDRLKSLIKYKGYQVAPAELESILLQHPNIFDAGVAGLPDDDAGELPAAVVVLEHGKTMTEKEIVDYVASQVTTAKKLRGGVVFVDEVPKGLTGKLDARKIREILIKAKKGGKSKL
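Purified P. pyralis luciferase, 10 nM final, with Km-level 10 uM D-luciferin and 10 uM ATP in 50 mM Tris acetate pH 7.5, 10 mM Mg acetate, 0.01% Tween-20, 0.05% BSA; 6-point qHTS titration about 60 µM downward; luminescence read.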
Large screens that a line does not name were inactive. Calls come from the whole dose curve; as a rule, active = well fitted curve in the direction sought with a large enough effect; inconclusive = small, poorly fitted or top-dose-only effect, or another doubt; inactive = no such curve, though single readings can be large; an effect the other way counts as inactive or inconclusive.

O=C(CC1(O)C(=O)N(Cc2ccccc2)c2ccccc21)c1ccncc1 (stereo not given)	none
COCc1nc(-c2ccc(-c3ccc(OC)cc3)nc2OC)no1	FLuc counter inconclusive
O=C(N/N=C/c1ccc(N2CCOCC2)cc1)c1ccncc1	FLuc counter inconclusive (no result: SMN2 splice up, Luc counter)
O=C(CSc1nnc(SCc2ccccc2)s1)N/N=C/C=C\c1ccco1	FLuc counter inconclusive
CCCCc1ccc(NC(=O)CC(C)=O)cc1	ELG1 genotoxic inconclusive
CC1CCCN(CCCN2C(=O)C3C(C(=O)Nc4cccc(Cl)c4)C4C=CC3(O4)C2C(=O)NC2CCCCC2)C1 (stereo not given)	none (no result: SMN2 splice up, Luc counter)
Cc1ccc(OCC(=O)N/N=C/C=C/c2ccco2)cc1	FLuc counter 19µM
O=C(Nc1ccccn1)c1sc2cc([N+](=O)[O-])ccc2c1Cl	Rab9 promoter act 1.3µM, NPC1 promoter act inconclusive, FLuc counter inconclusive (no result: SMN2 splice up, Luc counter)
c1ccn2c(c1)nc1c2nc2ccccn21	ELG1 genotoxic inconclusive, NPC1 promoter act inconclusive, FLuc counter 17µM
CC(C)c1nc2cc3ccccc3cc2[nH]1	FLuc counter 19µM
COc1ccc(C(=O)Nc2ccc(C(=O)OCC(=O)c3ccccc3)cc2)cc1	none
CCOc1ccc(/C=C(\C#N)C(=O)Nc2sc3c(c2C(=O)OC)C(C(=O)OC)CC3)cc1OC (stereo not given)	FLuc counter inconclusive (no result: ELG1 genotoxic, Rab9 promoter act, Luc counter, NPC1 promoter act)
O=C(/C=C/c1ccnc2ccccc12)c1cccs1	ELG1 genotoxic inconclusive, SMN2 splice up 7.1µM, Rab9 promoter act 0.32µM, Luc counter 13µM, NPC1 promoter act 0.56µM, FLuc counter 0.067µM
O=C(COC(=O)c1cccnc1Cl)c1ccccc1	ELG1 genotoxic inconclusive, FLuc counter 2.7µM
Cc1ccc(CSc2nnc(SCC(=O)N/N=C/c3ccc(C(=O)O)cc3)s2)cc1	FLuc counter 0.239µM (no result: SMN2 splice up, Luc counter)
Cc1ccccc1CSc1ccc(-c2cccs2)nn1	FLuc counter 7.57µM (no result: ELG1 genotoxic, SMN2 splice up, Rab9 promoter act, Luc counter, NPC1 promoter act)
CCc1ccc(-c2nc(CSCC(=O)NC3CC3)c(C)o2)cc1	FLuc counter 19µM (no result: SMN2 splice up, Luc counter)
COc1ccc(N2C(=O)c3ccccc3NC2c2ccc(OC)c(COc3ccccn3)c2)cc1 (stereo not given)	ELG1 genotoxic inconclusive, SMN2 splice up 13µM, Rab9 promoter act inconclusive, NPC1 promoter act inconclusive
Cc1ccccc1CS(=O)(=O)Cc1ccc(C(=O)NCCc2ccccc2)o1	none (no result: SMN2 splice up, Luc counter)
Cc1cc(C)nc(NC(=O)COc2ccc(Cl)cc2)c1	none (no result: ELG1 genotoxic, Rab9 promoter act, NPC1 promoter act, FLuc counter)
Cc1cc(S(=O)(=O)NCCc2csc(-c3cccc(F)c3)n2)ccc1F	none (no result: ELG1 genotoxic, SMN2 splice up, Rab9 promoter act, Luc counter, NPC1 promoter act)
O=C(COC(=O)c1cccc(S(=O)(=O)N2CCOCC2)c1)c1ccccc1	FLuc counter 13µM (no result: SMN2 splice up, Luc counter)
Cc1ccc(/C=N/NC(=O)c2cccs2)o1	FLuc counter 16.9µM
COc1cccc2cc(C(=O)C3=C(O)C(=O)N(c4cc(C)on4)C3c3cccs3)oc12 (stereo not given)	FLuc counter inconclusive (no result: SMN2 splice up, Luc counter)
N#CC1(NC(=O)CSc2nnc3n2CCCCC3)CCCCC1	none (no result: SMN2 splice up, Rab9 promoter act, Luc counter, NPC1 promoter act, FLuc counter)
Cc1nn2c(N)c(C#N)cnc2c1-c1ccccc1	ELG1 genotoxic inconclusive, FLuc counter inconclusive
Cc1ccc(/C=N/NC(=O)c2csc(C)c2)o1	FLuc counter 15.1µM
COCCOc1ccc(C(F)(F)F)cc1Nc1nc2ccccc2o1	ELG1 genotoxic inconclusive, FLuc counter 15.1µM
CCOC(=O)Cc1csc(NC(=O)Nc2ccc(F)cc2)n1	FLuc counter 11µM (no result: SMN2 splice up, Luc counter)

Compound activity deposited in PubChem by National Center for Advancing Translational Sciences (NCATS).
